Experimental data reported in PubChem BioAssay AID1159580 (chemical genetic matrix, 2015).
Screen size: about 5,500 compounds; about 2,000 (36%) were called active. Not shown: some 18% with an inconclusive outcome. Rule as the data show it: active = normalized growth mostly below about 0.91 (no sharp cut-off); inconclusive = no clear call, values can overlap the other calls; inactive = mostly above about 0.92. The list shows a part of the results.

Test: chemical genetic growth profiling, strain panel (AID 1159580);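 also: tested at 20 µM; growth read once vehicle control cultures reached saturation at 30 °C; 1 = growth at the plate median or of vehicle wells; lower values mean less growth of the strain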
Settings: S. cerevisiae deletion strains, growth OD

Measured: normalized growth

CC(=O)CC(=O)CCC(=O)O
inactive: locus YAL021C, strain ccr4, active compounds read low 0.991 | locus YAL026C, strain drs2, active compounds read low 1.05 | locus YAL030W, strain snc1, active compounds read low 1.02 | locus YBL061C, strain skt5, active compounds read low 1.03 | locus YBR009C, strain hhf1, active compounds read low 1.03 | locus YBR023C, strain chs3, active compounds read low 1.03 | locus YBR171W, strain sec66, active compounds read low 1.04 | locus YBR231C, strain swc5, active compounds read low 1.03 | locus YBR279W, strain paf1, active compounds read low 1.02 | locus YCL011C, strain gbp2, active compounds read low 1.02 | locus YCL016C, strain dcc1, active compounds read low 1.02 | locus YCL061C, strain MRC1, active compounds read low 1.02 | locus YCL069W, strain vba3, active compounds read low 1.02 | locus YCR088W, strain abp1, active compounds read low 1.02 | locus YDL005C, strain med2, active compounds read low 1.03 | locus YDL040C, strain nat1, active compounds read low 1.02 | locus YDR001C, strain nth1, active compounds read low 1.01 | locus YDR069C, strain doa4, active compounds read low 1.03 | locus YDR137W, strain rgp1, active compounds read low 1.01 | locus YDR159W, strain sac3, active compounds read low 1 | locus YDR195W, strain ref2 0.989 | locus YDR297W, strain sur2, active compounds read low 1.01 | locus YDR334W, strain swr1, active compounds read low 1.03 | locus YDR335W, strain msn5, active compounds read low 1.02 | locus YDR392W, strain spt3, active compounds read low 0.95 | locus YEL003W, strain gim4, active compounds read low 1.02 | locus YEL037C, strain rad23, active compounds read low 1.02 | locus YEL061C, strain CIN8 (second series), active compounds read low 1.02 | locus YER015W, strain faa2, active compounds read low 1.02 | locus YER016W, strain bim1, active compounds read low 1.04 | locus YER111C, strain swi4, active compounds read low 1.03 | locus YER155C, strain BEM2 (second series), active compounds read low 1.05 | locus YFR010W, strain ubp6, active compounds read low 1.03 | locus YGL167C, strain pmr1, active compounds read low 1.02 | locus YGL173C, strain kem1, active compounds read low 1.03 | locus YGL227W, strain vid30, active compounds read low 1.01 | locus YGL240W, strain doc1, active compounds read low 1.04 | locus YGL253W, strain hxk2, active compounds read low 1.05 | locus YHR013C, strain ard1, active compounds read low 1.04 | locus YHR027C, strain rpn1, active compounds read low 1.03 | locus YHR030C, strain SLT2, active compounds read low 0.982 | locus YHR079C, strain IRE1, active compounds read low 0.996 | locus YHR142W, strain chs7, active compounds read low 1.02 | locus YJL092W, strain hpr5, active compounds read low 1.02 | locus YJL095W, strain BCK1 (second series), active compounds read low 1.02 | locus YJL095W, strain BCK1, active compounds read low 0.983 | locus YJL115W, strain asf1, active compounds read low 1.03 | locus YJL129C, strain trk1, active compounds read low 1.01 | locus YJL154C, strain vps35, active compounds read low 1.01 | locus YJL164C, strain tpk1, active compounds read low 1.01 | locus YJL166W, strain qcr8, active compounds read low 1.02 | locus YJL187C, strain SWE1, active compounds read low 1.02 | locus YJR066W, strain TOR1, active compounds read low 0.962 | locus YKL160W, strain elf1, active compounds read low 1 | locus YKR026C, strain gcn3, active compounds read low 1.03 | locus YKR091W, strain srl3, active compounds read low 1.02 | locus YLL001W, strain dnm1, active compounds read low 1.01 | locus YLL026W, active compounds read low 1.02 | locus YLL041C, strain sdh2, active compounds read low 1.02 | locus YLR027C, strain aat2, active compounds read low 1.03 | locus YLR113W, strain HOG1, active compounds read low 1.04 | locus YLR221C, strain rsa3, active compounds read low 1.01 | locus YLR258W, strain gsy2, active compounds read low 1.04 | locus YLR262C, strain YPT6 (second series), active compounds read low 1.02 | locus YLR320W, strain mms22, active compounds read low 1.03 | locus YLR342W, strain FKS1, active compounds read low 1.03 | locus YLR357W, strain rsc2, active compounds read low 0.968 | locus YLR370C, strain arc18, active compounds read low 1.03 | locus YLR384C, strain iki3, active compounds read low 1.03 | locus YML120C, strain ndi1, active compounds read low 1 | locus YMR058W, strain fet3, active compounds read low 1.02 | locus YMR125W, strain sto1, active compounds read low 1.02 | locus YMR129W, active compounds read low 1.02 | locus YMR205C, strain PFK2, active compounds read low 1.02 | locus YMR231W, strain pep5, active compounds read low 1.02 | locus YNL071W, strain lat1, active compounds read low 1.03 | locus YNL183C, strain NPR1, active compounds read low 0.91 | locus YNL209W, strain ssb2, active compounds read low 1.02 | locus YNL248C, strain rpa49, active compounds read low 0.989 | locus YNL322C, strain KRE1 (second series), active compounds read low 1.02 | locus YNR049C, strain mso1, active compounds read low 1.02 | locus YOR001W, strain rrp6, active compounds read low 1.01 | locus YOR070C, strain gyp1, active compounds read low 1.02 | locus YOR080W, strain dia2, active compounds read low 1.01 | locus YOR083W, strain WHI5, active compounds read low 1 | locus YOR106W, strain vam3, active compounds read low 1.03 | locus YOR231W, strain MKK1, active compounds read low 0.992 | locus YOR265W, strain rbl2, active compounds read low 1.02 | locus YOR270C, strain vph1, active compounds read low 1.11 | locus YOR290C, strain snf2, active compounds read low 1.01 | locus YPL051W, strain arl3, active compounds read low 1.01 | locus YPL078C, strain atp4, active compounds read low 1.01 | locus YPL106C, strain sse1, active compounds read low 1.02 | locus YPL240C, strain hsp82, active compounds read low 1.03 | locus YPL256C, strain CLN2, active compounds read low 0.99
